28 molecules from PubChem BioAssay (NCATS) can be followed below.

SMILES strings stand for the structures. Results filed as inconclusive are left out. A number with no mark means an inactive call. Activity calls are given as the source filed them. Calls come from the whole dose curve; as a rule, active = well fitted inhibition curve with a large enough effect; inconclusive = small, poorly fitted or top-dose-only effect; inactive = flat fitted curve, though single readings scatter.
Potency is the fitted concentration of half-maximal effect.

The first assay can be described thus: BET inhibitor-based combinations targeting novel dependencies in MECOM-rearranged (r) AML: AML-191 cell line (AID 2202236; note: nearly all actives have a fitted effect of over 35% in size;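 for viability (% of control): plate controls were vehicle wells for no effect and wells without cells for full effect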). The note with it: AML-191 viability, CellTiter-Glo luminescence, 48 h; series mostly up to 46 µM; viability (% of control): at the top concentration. Put shortly:
(§1)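 AML cell lines seeded at 500 cells/well, treated with 11-point dose curves for 48 h. Viability by CellTiter-Glo luminescence, normalised to DMSO and empty wells; activity expressed as AUC and per-cell-line Z-transformed AUC.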
On to `CCC[C@H](Nc1nc(-c2ccc(NC(=O)NCC)c(OC)c2)ncc1C)c1cccnc1`, for which the Potency was 0.105 µM (active).

On to `COC(=O)Nc1nc2ccc(S(=O)c3ccccc3)cc2[nH]1` (configuration not stated), for which the Potency is 6.61 µM (active).

On to `OC1CCC(Oc2cccc3cnc(Nc4ccc5nc[nH]c5c4)nc23)CC1` (configuration not stated), for which the Potency is 0.833 µM (active).

Take `CC(C)n1cc(-c2ccc3c(c2)N(C)CC3)c2c(NS(=O)(=O)c3ccn(C)n3)ccnc21`: the “viability (% of control)” value is 103%.

For the molecule `Cc1ccc(-n2nc(C(C)(C)C)cc2NC(=O)NCc2cc(F)ccc2Oc2ccc3c(cnn3CCO)c2)cc1`, the Potency was 18.6 µM (active).

On to `CN(C)CCOc1ccc(-c2nc(-c3ccc4c(c3)CC/C4=N\O)c(-c3ccncc3)[nH]2)cc1`, for which the Potency was 16.6 µM (active).

As for `COc1cc(OC)cc(N2CCN(C(=O)Nc3nc4cc(F)ccc4nc3OC)CC2)c1`, the Potency was 0.934 µM (active).

`CC(C)Oc1ccc(C(=O)N[C@H](CNC(=O)CN(C)C)Cc2ccc(-c3cn4cccc([C@H](C)O)c4n3)cc2)cc1Cl`: the Potency was 0.263 µM (active).

In the case of `O=C(NC[C@H](O)CO)c1ccncc1Nc1ccc(I)cc1F`, the Potency is 0.525 µM (active).

On to `N#C/C(=C(/N)Sc1ccc(N)cc1)c1ccccc1C(F)(F)F`, for which the Potency is 5.9 µM (active).

With `COc1cc(C(C)C)c2c(c1)S(=O)(=O)N(COc1cc(=O)n3cccc(OCCN4CCCCC4)c3n1)C2=O`, the Potency is 29.5 µM (active).

As to `CCN(C(=O)c1c(O)c2c(Cl)cccc2n(C)c1=O)c1ccccc1`, the Potency was 9.34 µM (active).

A further assay in a line: BET inhibitor-based combinations targeting novel dependencies in MECOM-rearranged (r) AML: AML-194 cell line (AID 2202237; note: nearly all actives have a fitted effect of over 40% in size;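 for viability (% of control): plate controls were vehicle wells for no effect and wells without cells for full effect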). The note with it: AML-194 (MECOM-r AML) viability, CellTiter-Glo, 48 h; series mostly up to 46 µM; viability (% of control): at the top concentration. Put shortly: as §1
For orientation: ATP-based viability assays read luminescence as a measure of living cells.
On to `O=C(Nc1ncc(SCCN2CCCC2)s1)[C@]1(c2ccc(S(=O)(=O)C3CC3)cc2)C[C@H]1C1CCCCC1`, for which the Potency was 16.6 µM (active).

As for `Nc1ncc(C(=O)NC2CN(C(=O)C3CC3)C2)c2ccc(-c3cccc(F)c3)nc12`, the “viability (% of control)” value is 106%.

For the molecule `COC1CC(C(=O)c2ccc3c(N)ncc(-c4ccc(-c5cnn(C)c5)cc4)c3n2)C1` (configuration not stated), the Potency was 11.8 µM (active).

Regarding `Cc1ccc2nc(NCCN)c3ncc(C)n3c2c1`, the Potency was 8.33 µM (active).

As to `COc1ccc(-c2oc3ncnc(N)c3c2-c2ccc(NC(=O)Nc3cc(C(F)(F)F)ccc3F)cc2)cc1`, the Potency was 7.42 µM (active).

In the case of `C=C[C@@H]1CN2CCC1C[C@H]2[C@H](O)c1ccnc2ccc(OC)cc12` (some centres not stated), the “viability (% of control)” value was 103%.

For the molecule `O=C(NC1CC1)c1cccc(-c2ccc3c(NC(=O)C4CC4)n[nH]c3c2)c1`, the Potency was 4.68 µM (active).

Turning to `COc1cc(C(=O)NC(N)=Nc2ccc(C)c(NC(=O)c3ccc(-c4ccccc4)cc3)c2)cc(OC)c1OC`, the Potency was 23.5 µM (active).

For `COc1ccc2c(c1)c(C1=C(c3c[nH]c4ccccc34)C(=O)NC1=O)cn2CCCN(C)C`, the Potency is 23.5 µM (active).

Take `C=CCN(/C=C1\C(=O)O[C@@H](COC)[C@]2(C)C1=C(O)C(=O)C1=C2[C@@H](OC(C)=O)C[C@]2(C)C(=O)CC[C@H]12)CC=C`: the Potency was 18.6 µM (active).

On to `NS(=O)(=O)Oc1ccc2c3c(c(=O)oc2c1)CCCCC3`, for which the “viability (% of control)” value was 103%.

In the case of `CO[C@H]1/C=C/O[C@@]2(C)Oc3c(C)c(O)c4c(O)c(c5c(nc6cc(C)ccn65)c4c3C2=O)NC(=O)/C(C)=C\C=C\[C@H](C)[C@H](O)[C@@H](C)[C@@H](O)[C@@H](C)[C@H](OC(C)=O)[C@@H]1C`, the “viability (% of control)” value was 113%.

In the case of `COc1cccc(-c2c(C)n(Cc3c(F)cccc3C(F)(F)F)c(=O)n(C[C@H](NCCCC(=O)O)c3ccccc3)c2=O)c1F`, the Potency result was “inactive”.

Regarding `N#Cc1ccc(-c2c(-c3ncn[nH]3)sc(N3CCOCC3)c2C#N)c(F)c1`, the Potency was 3.32 µM (active).

For `CCN(CC)C(=S)SSC(=S)N(CC)CC`, the Potency is 0.296 µM (active).

Take `CCC(=O)N1CCOc2c(cc(-c3cc(OC)cc(OC)c3)cc2C(=O)N[C@H]2CCCN(C)C2)C1`: the Potency is 18.6 µM (active).

In the case of `CCC[C@H](Nc1nc(-c2ccc(NC(=O)NCC)c(OC)c2)ncc1C)c1cccnc1`, the Potency was 0.105 µM (active).

Take `COC(=O)Nc1nc2ccc(S(=O)c3ccccc3)cc2[nH]1` (configuration not stated): the Potency was 7.42 µM (active).

Turning to `OC1CCC(Oc2cccc3cnc(Nc4ccc5nc[nH]c5c4)nc23)CC1` (configuration not stated), the Potency was 1.32 µM (active).

`CC(C)n1cc(-c2ccc3c(c2)N(C)CC3)c2c(NS(=O)(=O)c3ccn(C)n3)ccnc21`: the “viability (% of control)” value was 115%.

As to `Cc1ccc(-n2nc(C(C)(C)C)cc2NC(=O)NCc2cc(F)ccc2Oc2ccc3c(cnn3CCO)c2)cc1`, the Potency is 16.6 µM (active).

Turning to `CN(C)CCOc1ccc(-c2nc(-c3ccc4c(c3)CC/C4=N\O)c(-c3ccncc3)[nH]2)cc1`, the Potency is 20.9 µM (active).

Regarding `COc1cc(OC)cc(N2CCN(C(=O)Nc3nc4cc(F)ccc4nc3OC)CC2)c1`, the Potency was 1.05 µM (active).

Regarding `CC(C)Oc1ccc(C(=O)N[C@H](CNC(=O)CN(C)C)Cc2ccc(-c3cn4cccc([C@H](C)O)c4n3)cc2)cc1Cl`, the Potency was 0.332 µM (active).

`COc1cc(C(C)C)c2c(c1)S(=O)(=O)N(COc1cc(=O)n3cccc(OCCN4CCCCC4)c3n1)C2=O`: the Potency was 23.5 µM (active).
